Residue numbers refer to the chain shown, from its start. In all, about 5,800 sequences were measured (“enrichment r”: median about 0.68, highest 2% from about 11 on). The sample holds the highest values, similar sequences and a random draw of the others, so the mix is not that of the screen.

Drawing on paper PMC12136788, this text covers binding signal for 17 molecules.

The chains are these.
B1: chr8:144773268:144774605:-|CDS|ENSG00000196378|control|control|control (ssRNA)
RNA: GGGAGUUCUACAGUCCGACGAUCCACCAGAGGAUUCACACUGGGGAGAAACCCUACAAGUGUGGGGAGUGUGGGAAGCACUUUAGCGCCUACUCUUCCCUGAUUUAUCACCAGAGAAUCCACACCGGAGAGAAACCCUAUAAACAACAGAGGAUUGAGCAUCA
B2: chr7:123692404:123692516:-|CDS|ENSG00000106299|unk|total|mutant (ssRNA)
RNA: GGGAGUUCUACAGUCCGACGAUCCCUGCCUUCUGAUGGGGACCAUCAGGUUCCAACUACUGCAGGAAACAAAGCAGCUCUUUCCGAUCAAAUCCGAGAGGGUGCUCAGCUAAAAAAAGUGGAGCAGAACAGUCGGCCAGUGUCCAACAGAGGAUUGAGCAUCA
B3: chr2:32377587:32377702:+|CDS|ENSG00000115760|unk|FALSE|unique (ssRNA)
RNA: GGGAGUUCUACAGUCCGACGAUCGGUGAAAUGUCAGUAUAUCUCUGCUGUGGAUAAAGUUAUAUUUGUGGAUGAUUAUGCAGUAGGGUGUAGGAAGGACCUUAAUGGAAUCUUGUUGUUAGACACUGCUCUGCAAACUCCAGUCAACAGAGGAUUGAGCAUCA
B4: chr15:69268886:69268987:+|CDS|ENSG00000138604|unk|total|mutant (ssRNA)
RNA: GGGAGUUCUACAGUCCGACGAUCGGAGUUAAAGCUGUGUUUAUGAAUAAACAUGACUGGUAUGAAGAAUAUCCAACCACACCCCGCUCUUUUGUUUUAAAUGGCUUUAUGUAUUCUUUAAUUGGGCUGUAUGACUUAAAAGAACAACAGAGGAUUGAGCAUCA
B5: ENSG00000107863:be:win_3351|CDS|ENSG00000107863|bound_else_gene|NA|bound_elsewhere_windowed (ssRNA)
RNA: GGGAGUUCUACAGUCCGACGAUCAAAAGACAAAGGCACAUGGAGAAAAGGCAUUCCAAGUAUCAUGAGAAAGACAUUUGAGAAAAAGCCAACUGCUACAGGAACUUUCGGCGUCCGACUAGAUGACUGCCCACCAGCUCAUACCAACAGAGGAUUGAGCAUCA
B6: chr2:167954955:167954998:-|3pUTR|ENSG00000198648|msi1_unk|total|mutant (ssRNA)
RNA: GGGAGUUCUACAGUCCGACGAUCGUUGUAUUCCGAAAUUAAUAUACUUAUAAAAUUAAGAUUUAUCCGCCAAACUUGAAUUCCCGUUUUAAAACUGACUGUGAAUUUUAUUUUUCAUAUAUUUAUGCAUUACACACCUCCGCUCAACAGAGGAUUGAGCAUCA
B7: chr1:150220393:150220494:-|3pUTR|ENSG00000143401|msi1_unk|FALSE|overlapping (ssRNA)
RNA: GGGAGUUCUACAGUCCGACGAUCAUUGUAUGUAGAGAAAAAUUUUCAUUGACUCCCAUUGUGGAAUUCCCUAGCAAUUUAUUUAGACUUAAUUUUUUAAAUUCAAGCUUACUGUAUUAGUCAUUUUUAGCCCAUAAUUAAAACCAACAGAGGAUUGAGCAUCA
B8: chrX:85861749:85861850:-|3pUTR|ENSG00000188419|msi1|FALSE|unique (ssRNA)
RNA: GGGAGUUCUACAGUCCGACGAUCCUAAUUUAAAAUUUCAGAAAAUGCUAUUAAAGAAUUUUGAUUCAAGUAUUUAAACUGUUUAGUUAUGCAUGCUUCUUAUUAACCGAAAAUGAUAAUACCAUUUAGUUUAGUGAUCAGUAUCAACAGAGGAUUGAGCAUCA
B9: chr1:150220393:150220494:-|3pUTR|ENSG00000143401|msi1_unk|total|mutant (ssRNA)
RNA: B7 RNA with U32C, A33C, U71C, A72C, U83C, A84C, U117C, A118C, U127C, A128C
B10: chr1:235448940:235449205:-|3pUTR|ENSG00000162885|unk|FALSE|unique (ssRNA)
RNA: GGGAGUUCUACAGUCCGACGAUCAAUAGAGAAUUCCAUUAAAACUAGUCUUAUGACAGAUAUUAACUGUGUUCAGAUUUUAUUAGGCUAGCUAGUUUCUUUCUAUUUAAUAUUUAAAUCUUAUCAUGAAAUGCAGUGAUGAGCCAACAGAGGAUUGAGCAUCA
B11: chr10:92030311:92030412:+|3pUTR|ENSG00000095564|unk|FALSE|unique (ssRNA)
RNA: GGGAGUUCUACAGUCCGACGAUCAUAUAAGAUUGAAACUGUAAAAUAUAUGCAACUGUGUGUUAUUUGUAGGAAAUGGUCACUAGAAAGAGCAAAAGAUUAUUCAGGUAUACAGGUUUUUUUUCAUUGUUUAGGAUUUUAACUCAACAGAGGAUUGAGCAUCA
B12: chr2:167954955:167954998:-|3pUTR|ENSG00000198648|msi1_unk|FALSE|overlapping (ssRNA)
RNA: B6 RNA with C32U, C33A, C66U, C67A, C83U, C84A, C139U, C140A
B13: ENSG00000172071:stop:overlap|stop_codon|ENSG00000172071|stop_codon|NA|stop_codon (ssRNA)
RNA: GGGAGUUCUACAGUCCGACGAUCCAUCGGGAACAAAACAUUCAAGACAGUCCAACAACUCCCAUAGCCCUUUGCCAAGCAAUUAGCCUUAAGUUGUGCUAGCAACCCUAAUAGGUGAUGCAGAUAAUAGCCUACUUCUUAGAACAACAGAGGAUUGAGCAUCA
B14: chr5:75599425:75599511:+|3pUTR|ENSG00000122008|msi1_unk|total|mutant (ssRNA)
RNA: GGGAGUUCUACAGUCCGACGAUCGAACCGCUUAAUUAAGAACUCACAGACUUUGACAAAGUGGUAACCCGACUUUUAAUUACCCGAUUCUUCAAAUCCGGCUUAAUGCCUGCCCGCAUGCCAAUCCAAUCCCAUGACUGAUGUCAACAGAGGAUUGAGCAUCA
B15: chr4:140550230:140550341:+|CDS|ENSG00000179387|unk|FALSE|unique (ssRNA)
RNA: GGGAGUUCUACAGUCCGACGAUCGAAUUUGACAAGUUUUGGUUUGAAGAAGAACCAGAAAGCAUUAUGUAUUUCAAUUUGUAUAGAGAGAAGUUUCAUGAAAAGAUUAAAGGACUUUUACUGGAUUGUAAUGUAGCACUUACUCAACAGAGGAUUGAGCAUCA
B16: chr1:235448940:235449205:-|3pUTR|ENSG00000162885|unk|total|mutant (ssRNA)
RNA: B10 RNA with U26C, A27C, U45C, A46C, U83C, A84C, U88C, A89C, U92C, A93C
B17: chr5:75599425:75599511:+|3pUTR|ENSG00000122008|msi1_unk|FALSE|overlapping (ssRNA)
RNA: B14 RNA with C27U, C28A, C68U, C69A, C83U, C84A, C97U, C98A, C113U, C114A

The assay addresses T1, UNK ZnF1-6 (called full-length) (human, UniProt Q9C0B0 30-357).
T1 sequence: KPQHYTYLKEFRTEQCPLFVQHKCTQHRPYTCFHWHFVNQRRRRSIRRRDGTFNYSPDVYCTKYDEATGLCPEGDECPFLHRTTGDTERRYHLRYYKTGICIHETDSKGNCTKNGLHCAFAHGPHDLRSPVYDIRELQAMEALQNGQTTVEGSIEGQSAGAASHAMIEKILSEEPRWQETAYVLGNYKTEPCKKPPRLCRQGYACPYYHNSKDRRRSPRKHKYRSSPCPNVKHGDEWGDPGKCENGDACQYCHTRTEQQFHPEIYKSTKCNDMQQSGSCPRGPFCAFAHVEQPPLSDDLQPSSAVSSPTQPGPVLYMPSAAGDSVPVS
Description: nsRBNS (natural sequence RNA bind-n-seq); RBNS binding buffer (assumed for nsRBNS): 25 mM Tris pH 7.5, 150 mM KCl, 3 mM MgCl2, 0.01% Triton X-100, 500 ug/ml BSA, 20 U/ml SUPERase-In, 4 C; UNK is unkempt and MSI1 is Musashi-1; names of the RNAs are library labels; protein concentration not given here; high values mean tight binding.
The molecule B1 registered a binding signal of 0.587 enrichment R.

For B2, the binding signal came to 0.493 enrichment R.

B3 gave a binding signal of 0.488 enrichment R.

In turn, B4 displayed a binding signal of 0.547 enrichment R.

B5 returned a binding signal of 0.507 enrichment R.

For the molecule B6, the binding signal came to 3.43 enrichment R.

B7 displayed a binding signal of 228 enrichment R.

As to B8, the binding signal was 2.27 enrichment R.

As to B9, the binding signal amounted to 2.56 enrichment R.

Molecule B10 displayed a binding signal of 35.6 enrichment R.

B11 registered a binding signal of 3.36 enrichment R.

The molecule B12 registered a binding signal of 15.2 enrichment R.

In turn, B13 registered a binding signal of 1.57 enrichment R.

Molecule B14 registered a binding signal of 0.537 enrichment R.

B15: the binding signal worked out at 0.651 enrichment R.

B16 came in with a binding signal of 2.39 enrichment R.

Turning to B17, the binding signal is 38.5 enrichment R.
